# The list is not random: actives were taken first. Their share in the collection is about 32%.
# CYP2C19 act: human CYP2C19 activators, primary screen, biochemical, luminescence. recombinant CYP2C19, luciferin-H EGE luminescence; hits give high values; 0 = fully inhibited enzyme, 1 = untreated enzyme. activation factor at 5 µM. 96,000 tested, under 10 active. AID 1025, 2008;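 active = activation factor of at least 2 at 5 µM in the primary screen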;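 note: 0 = wells with 2.5 mM tranylcypromine and 1 = vehicle-only wells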
# CYP2C9 act: human CYP2C9 activators, primary screen, biochemical, luminescence; recombinant CYP2C9, luciferin-H conversion; hits give high values; factor 1 = untreated enzyme, 0 = blocked; activation factor at 5 µM; 1.4% of 96,000 active; AID 1024, 2008;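 active = activation factor of 2 or more for CYP2C9 at a 5 µM dose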;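 note: 0 = sulfaphenazole-blocked wells and 1 = vehicle-only wells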
# Target sequence (P11712 whole entry, looked up): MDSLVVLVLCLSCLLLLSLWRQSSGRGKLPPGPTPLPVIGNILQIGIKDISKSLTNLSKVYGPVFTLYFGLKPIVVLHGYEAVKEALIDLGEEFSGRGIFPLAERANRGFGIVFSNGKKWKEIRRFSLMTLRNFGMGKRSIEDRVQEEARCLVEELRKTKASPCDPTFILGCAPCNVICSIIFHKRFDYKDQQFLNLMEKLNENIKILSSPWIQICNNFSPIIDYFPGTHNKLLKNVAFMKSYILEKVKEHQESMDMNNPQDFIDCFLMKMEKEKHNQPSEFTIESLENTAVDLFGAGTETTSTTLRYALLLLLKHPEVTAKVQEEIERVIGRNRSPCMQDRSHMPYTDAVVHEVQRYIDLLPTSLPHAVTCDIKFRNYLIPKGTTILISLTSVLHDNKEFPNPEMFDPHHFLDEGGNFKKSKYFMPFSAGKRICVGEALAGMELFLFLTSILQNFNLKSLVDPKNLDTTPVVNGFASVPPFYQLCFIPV
# PostGolgi ctrl: growth inhibition of yeast control strain, primary screen, counter-screen for post-Golgi transport modulator project; AID 738, 2007; inhibition, % at 10 µM; efflux-deficient yeast background strain, growth absorbance A615, 16 h; 5% of 98,000 active
# CYP2C19 inh: blockers of cytochrome P450 2C19 activity – biochemical, luminescence, ADME assay, primary screen | P33261 | CYP2C19 Supersomes, luciferin-H EGE luminescence, 30 min | inhibition, % at 5 µM | 21% of 96,000 active;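 active = CYP2C19 inhibition above a set limit at 5 µM in the primary screen, cut at about 50% in these data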;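 note: plate controls were negative control wells for no effect and 2.5 mM tranylcypromine positive control for full effect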
# PostGolgi yeast: phenotypic screen on post-Golgi transport, primary screen; 0.9% of 98,000 active; post-Golgi transport phenotypic cell assay; inhibition, % at 10 µM;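 note: yeast cells grown in 1536-well plates; yeast grown about 18 h at 30C before absorbance read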
# CYP2C9 inh: blockers of cytochrome P450 2C9 activity – biochemical, luminescence, ADME assay, primary screen. P11712. CYP2C9 Supersomes, luciferin-H conversion. inhibition, % at 5 µM. 20% of 96,000 active. AID 777, 2007;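 active = blocking of liver enzyme CYP2C9 beyond about 50% at 5 µM, limit read from the data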
# An asterisk follows results filed as active; x = no result shown. Cut-off read from the data, not from the text of the source, unless noted: active = inhibition above about 30%; inactive = the rest.
SMILES,CYP2C19 act,CYP2C9 act,PostGolgi ctrl,CYP2C19 inh,PostGolgi yeast,CYP2C9 inh
O=C(Cc1ccc(Br)cc1)c1ccc(O)cc1O,0.3,0.5,30.2*,70.7*,-3.1,53.8*
Cc1cccnc1NC(=O)C1CCCN(S(=O)(=O)c2ccc3c(c2)oc(=O)n3C)C1 (stereo not drawn),0.8,0.6,3.2,23.4,-2.7,40.1
CCOC(=O)c1cc2c(ccn2C)n1CC(=O)N1CCC(Cc2ccccc2)CC1,0.8,0.5,26.6,19.5,17.7,47.4
CCOC(=O)C(C)n1ncn2cccc2c1=O (stereo not drawn),1.1,1.1,-8.5,-9.2,-9.6,-6.6
CC(C)(C)n1nc2c(c1NC(=O)CCCc1ccccc1)CS(=O)C2 (stereo not drawn),0.6,1,5.2,36.0,-2.5,-2.9
COc1ccc(/C(=N\O)c2ncc(C(F)(F)F)cc2Cl)cc1,0.2,0.9,-10.8,79.1*,10.5,13.9
O=C(NCc1ccccc1)c1cc2nc(C3CC3)cc(C(F)(F)F)n2n1,0.9,0.8,10.4,12.0,-12.9,23.5
CCc1cc2c(SCC(=O)c3ccc(Cl)s3)ncnc2s1,0.2,0.2,35.9*,81.8*,-4.1,82.1*
CCN1CCN(S(=O)(=O)c2cc(OCC(=O)NC3CCCCC3)c(C)cc2Cl)CC1,0.7,0.4,3.4,32.7,5.5,56.4*
CC1(C)Cc2c(c(=S)nc(-c3ccccc3)n2CCO)CO1,0.9,1.2,3.2,7.8,2.4,-21.8
FC(F)(F)c1cccc(NCc2cn3cccnc3n2)c1,0.7,1,9.6,25.2,2.1,0.5
O=S(=O)(Nc1cnc2ccccc2c1)N1CCCCCC1,0.4,0.9,-3.3,57.4*,-5.2,13.2
Cc1ccccc1OCC1Cc2c(nc(N)c(C#N)c2N)O1 (stereo not drawn),0.6,1,13.4,42.3,1.9,-4.4
O=C(NC1CCCCC1)c1ccc(CNc2ccccc2)o1,0.4,0.4,4.6,62.0*,-7.1,58.1*
O=C(O)C1CCCN1C(=O)OCc1ccccc1 (stereo not drawn),1,1,-2.3,-4.7,-0.7,-1.4
O=C(CSc1ncccc1-c1nc2ccccc2[nH]1)N1CCCCC1,1,1,3.7,-2.1,-10.4,-2.3
CC(C)(C)C(=O)Nc1cccc(C(=O)c2cccc(NC(=O)C(C)(C)C)c2)c1,0.5,0.8,-4.8,54.8*,6.3,21.8
N#CCC1c2ccccc2CCN1C(=O)Nc1ccc(Cl)cc1 (stereo not drawn),0.5,0.7,24.8,54.6*,-8.4,33.7
c1ccc(SCCc2ccncc2)cc1,0,0.2,15.0,95.3*,-15.8,81.1*
CCOc1ccc(Nc2nc(N3CCCCC3)nc(N3CCCCC3)n2)cc1,1.1,0.9,3.9,-7.9,26.5,11.7
CO/N=C(/CS(=O)(=O)Cc1ccccc1Cl)c1ccc(Cl)cc1Cl,0.5,1,32.8*,52.4*,-1.2,3.6
CCc1nnc(NC(=O)c2ccc(S(=O)(=O)N3CCN(Cc4ccccc4)CC3)cc2)s1,0.8,0.8,2.4,17.3,-2.0,23.7
CCOC(=O)Cc1csc(NC(=O)c2ccc3c(c2)OCO3)n1,1,0.6,5.5,3.7,8.9,36.3
CNC(=O)C1C2C=CC3(O2)C1C(=O)N(CCOC)C3C(=O)NCc1ccc(OC)cc1 (stereo not drawn),1.2,1.2,6.4,-18.1,-3.5,-16.1
COc1ccc(OCCC(=O)OCC(=O)NCc2ccco2)cc1,0.9,1,-10.9,5.9,-3.3,4.2
SMILES,CYP2C19 act,CYP2C9 act,PostGolgi ctrl,CYP2C19 inh,PostGolgi yeast,CYP2C9 inh
CCc1nnc(NC(=O)c2ccc(Cl)c(S(=O)(=O)N3CCc4ccccc43)c2)s1,0.3,0.2,2.0,74.6*,-4.4,81.0*
COc1cc(S(=O)(=O)NC2CCCCC2)ccc1Cl,x,x,13.2,x,1.4,x
COc1cc(/C=C(/C#N)c2nc3ccccc3[nH]2)ccc1OC(=O)c1ccco1,0.8,0.4,-4.3,23.8,24.0,60.6*
CC(=O)NC(NC(=S)Nc1ccc(N=Nc2ccccc2C)cc1C)C(Cl)(Cl)Cl (stereo not drawn),1.1,1,9.2,-11.4,-2.2,-1.4
Cc1ccc(C)c(C(=O)CSc2nnnn2C(C)C)c1,0.3,0.6,8.3,66.2*,-4.5,38.3
Oc1oc(-c2ccccc2)nc1C=Nc1cccc2ccccc12,0.6,0.9,39.9*,38.5,12.4,13.1
Clc1cccc(N2CCN(Cc3nc(-c4ccccc4)no3)CC2)c1,1,0.9,34.5*,1.7,-5.4,14.0
COc1ccc(O)c(/C=c2/sc3nc4cc(C)c(C)cc4n3c2=O)c1,0.9,0.7,3.4,10.9,-5.5,27.9
C=Cc1cccc(NC(=O)COc2ccccc2)c1,0.1,1.1,8.2,86.8*,7.2,-5.2
COc1ccccc1C1=NN(C(=S)Nc2ccccc2)C(c2ccco2)C1 (stereo not drawn),0.7,0.5,11.8,30.1,8.9,46.0
O=C(CN(Cc1ccc2c(c1)OCO2)C(=O)CNS(=O)(=O)c1ccccc1)NCc1ccco1,0.3,0.7,4.1,74.0*,-2.6,33.6
O=C(C=C1SCCS1)/C=C/c1ccco1,0.7,0.7,31.7*,33.1,-4.5,25.8
COC(=O)C(NC(=O)c1ccccc1Cl)(Nc1ncc(S(=O)(=O)c2ccc([N+](=O)[O-])cc2)s1)C(F)(F)F (stereo not drawn),1,0.1,0.0,3.0,6.7,86.7*
Cc1ccc(-c2nc3cc(NC(=O)C(C)C)ccc3o2)cc1,1,1,4.9,-1.9,-2.3,-1.8
C=CCn1c(SCC(=O)Nc2ccc3c(c2)OCO3)nnc1-c1cc(Br)ccc1O,0.5,0.2,13.6,48.8,0.5,82.3*
CCCc1nnc(SCc2ccc(OCC)cc2)n1N,0.5,0.8,11.1,46.4,-0.3,22.9
CCOC(=O)N1CCN(C(=O)CN(C2CCCCC2)S(=O)(=O)c2ccc(F)cc2)CC1,1.1,1.1,6.7,-5.1,2.4,-9.4
